Bioassay records: PubChem BioAssay, National Center for Advancing Translational Sciences (NCATS)
CHX counter = counter-screen for Shiga toxin inhibitors: cycloheximide protein synthesis inhibition; cell reporter, cycloheximide protein synthesis inhibition counterscreen; max response, %; 300,000 compounds, 12% hits; in the data active = max response mostly above about 13%, no sharp cut-off; inactive = mostly below about 14%; also: read at 38.3 µM for the half of the compounds with a filed dose; 0% is about no effect
SARS PLP yeast = inhibitors of SARS-CoV papain-like protease in yeast | S. cerevisiae expressing SARS-CoV PLpro, growth rescue | 330,000 compounds, 0.19% hits | Potency, µM (highest dose often 32.9 µM), for inactives: at the highest dose activity, positive = growth rescue, most hits filed as activators; calls by dose curve; also: potency is read from the fitted curve at half-maximal effect; 0% is about no effect; nearly all actives have a fitted effect of over 55% in size
AmpC inh no detg = AmpC beta-lactamase inhibition without detergent. P00811. AmpC nitrocefin hydrolysis, absorbance 480 nm, 0.0001% Triton. Potency, µM (titrated, usually from 57.1 µM), for the others: at the top dose activity change, negative = inhibition, usual class: inhibitors. 330,000 compounds, 0.52% hits;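 also: potency is read from the fitted curve at half-maximal effect; plate controls were no compound for no effect and no enzyme for full effect; nearly all actives have a fitted effect of over 20% in size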
Target sequence (P00811 whole entry, looked up): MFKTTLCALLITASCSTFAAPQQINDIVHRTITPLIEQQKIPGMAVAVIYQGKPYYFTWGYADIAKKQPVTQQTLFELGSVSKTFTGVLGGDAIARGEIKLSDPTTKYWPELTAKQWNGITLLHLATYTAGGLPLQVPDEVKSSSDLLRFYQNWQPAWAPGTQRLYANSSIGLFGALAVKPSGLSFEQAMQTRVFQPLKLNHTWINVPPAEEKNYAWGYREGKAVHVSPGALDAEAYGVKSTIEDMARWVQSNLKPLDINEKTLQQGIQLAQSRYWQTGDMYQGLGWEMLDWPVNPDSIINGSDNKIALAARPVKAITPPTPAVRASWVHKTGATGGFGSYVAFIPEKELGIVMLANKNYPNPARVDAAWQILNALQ
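AmpC (5.3 nM in the dispensed reagent) in 20 mM phosphate pH 7.0 with 0.01% (detergent screen) or 0.0001% Triton X-100 was preincubated with compounds for 15 min at room temperature. Nitrocefin was then added from an 800 uM solution, and hydrolysis was followed at 480 nm.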
AMA1 RON2 block = AMA1-RON2 (P. falciparum) interaction inhibition. AlphaScreen AMA1-biotinylated RON2 peptide binding. Potency, µM (top dose mostly 58.2 µM), without a hit: top-dose activity change, negative = inhibition, most hits filed as inhibitors. 360,000 compounds, 0.2% hits. AID 720542;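 also: potency is read from the fitted curve at half-maximal effect; 0% = vehicle wells and -100% = peptide control; nearly all actives have a fitted effect of over 45% in size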
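AMA1 (3D7) with his tag at 25 nM final met compounds first, then biotinylated RON2 peptide at 25 nM; detection used donor plus acceptor beads, 10 µg/mL apiece, read by AlphaScreen after 30 min at room temperature.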
AmpC detergent = AmpC beta-lactamase inhibition with detergent present. AmpC hydrolysis of nitrocefin, absorbance 480 nm, 0.01% Triton. Potency, µM (highest dose often 114 µM), for inactives: at the highest dose activity change, negative = inhibition, most hits filed as inhibitors. 370,000 compounds, 0.041% hits. AID 485294;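 also: potency is read from the fitted curve at half-maximal effect; 0% = no-compound wells and -100% = no-enzyme wells; nearly all actives have a fitted effect of over 25% in size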
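20 mM phosphate pH 7.0 + 0.01% (detergent screen) or 0.0001% Triton X-100; 5.3 nM AmpC reagent; cpd preinc 15 min RT; nitrocefin (800 uM stock) to start; A480 q20 s × 4 min; Activity was normalised to no-enzyme and no-compound control wells.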
Shiga toxin inh = blocks Shiga toxin action in Vero cells; Vero cells, Shiga toxin protein synthesis inhibition reporter; inhibition, % at 38.7 µM; 290,000 compounds, 9.2% hits; AID 2315; in the data active = inhibition mostly above about 28%, no sharp cut-off; inactive = mostly below about 43%; also: 0% is about no effect
The depositor's hits bear a star; ? = inconclusive; · = not tested or not shown; + = active, no number; [ ] = dose if it differs, or a comment. This is one part of a sample in which hits are shown more often than they occur. Unless noted, calls follow the shape of the dose curve; as a rule, active = well fitted curve in the direction sought with a large enough effect; inconclusive = small, poorly fitted or top-dose-only effect, or another doubt; inactive = no such curve, though single readings can be large; an effect the other way counts as inactive or inconclusive.

SMILES	CHX counter	SARS PLP yeast	AmpC inh no detg	AMA1 RON2 block	AmpC detergent	Shiga toxin inh
Cc1c(NC(=S)NC(=O)c2sc3ccccc3c2Cl)cccc1C(=O)O	61.4*	-2.6%	-6.3%	7.8%	-1.2%	161.0*
O=C(Cc1ccccc1)NCc1ccc2c(c1)OCO2	58.7*	16.9%	-2.2%	5.7%	0.9%	117.6*
N=c1c2c(ncn1Cc1ccco1)Oc1ccc3ccccc3c1C2c1ccccc1 (stereo not given)	20.5*	-33.0%	-13.1%	-24.0%	?	+
Cn1c(=N)n(CC(=O)c2cccs2)c2ccccc21	55.9*	2.8%	-14.3%	-3.3%	0.2%	149.5*
CC(=O)Nc1ccc(SCCN2CCN(CC(C)C)CCC2=O)cc1	-5.1	·	·	·	·	-4.6
O=C(Nc1ccccc1)c1c(O)c2c(n(Cc3ccco3)c1=O)CCCC2	11.8	2.7%	-21.6%	0.3%	7.1%	29.3
CC(=O)Nc1ccc(S(=O)(=O)N=S(C)C)cc1	4.1	-1.0%	-14.4%	4.7%	?	-5.5
CCOC(=O)N1CCN(Cc2nc(-c3ccc(Cl)cc3)no2)CC1	21.1	-2.4%	69.7%	0.8%	-2.0%	21.8
CCn1cc(CNC(=O)c2ccc3nc(Cc4ccc(OC)cc4)oc3c2)cn1	19.8*	1.8%	87.3%	0.0%	1.3%	14.9
O=C(c1ccco1)N1CCN(C(=O)c2cc3sccc3n2Cc2ccccc2)CC1	-3.8	10.1%	93.3%	-11.4%	-13.8%	-16.8
O=C(c1cc(COc2c(F)cccc2F)on1)N1CCCCCC1	61.2*	?	26.5%	-3.2%	-3.5%	81.1*
COc1ccc(N2CC(C(=O)N[C@@H](C)C(=O)NC3CCCC3)CC2=O)cc1 (stereo not given in full)	-7.0	4.5%	-14.6%	9.5%	-2.6%	-1.3
O=C(N/N=C/c1cccnc1)c1ccc(NC(=O)c2ccccc2Cl)cc1	0.6	2.9%	-27.0%	4.1%	-9.7%	35.2
COc1cc(-c2ccc(NC(=O)c3ccc(C)cc3)c(OC)c2)ccc1NC(=O)c1ccc(C)cc1	2.4	4.2%	-20.7%	1.7%	-11.6%	-3.7
O=C1N/C(=C\c2ccc(O)cc2)C(=O)c2ccccc21	33.9*	-38.6%	-7.0%	-1.4%	-4.4%	42.0
Cn1cc(CN2CCC(n3nccc3NC(=O)c3ccc4c(c3)OCO4)CC2)cn1	·	·	·	-2.5%	·	·
C/C(=C1/C(=O)N(c2ccc([N+](=O)[O-])cc2)N=C1c1ccccc1)N(C)C	24.5*	-1.9%	-53.8%	·	?	33.1
CC(=O)Nc1ccc(C(=O)/C=C/c2ccco2)cc1	-1.5	-1.5%	-33.1%	-17.1%	-10.0%	-7.2
CCOC(=O)c1c(C)nc2sc3c(=O)n(-c4ccc(C(C)=O)cc4)cnc3c2c1-c1ccc(OC)cc1	1.6	3.0%	-5.3%	-6.1%	-10.7%	-6.0
CC1CC(C)CN(C(=O)c2nn(C)c3c2CSc2ccccc2-3)C1 (stereo not given)	-0.1	-9.4%	47.8%	-2.1%	-14.0%	5.0
COc1ccc(-c2[nH]ncc2/C=N\NC(=O)c2ccc(Br)o2)cc1OC	18.7*	-1.9%	36.3%	20.3%	-2.8%	33.5*
COc1ccc(-n2ccnc(NCc3ccc(C)cc3)c2=O)cc1OC	·	·	·	·	5.8%	·
COC(=O)CCC(=O)OC1(C)C(=O)C=C2C=C(C3CC3)N(CCCCO)C=C2C1=O (stereo not given)	-3.6	-1.4%	-0.6%	2.6%	1.3%	20.5
CC1CCCN(c2ccc(C(=O)Nc3cccnc3)cc2[N+](=O)[O-])C1 (stereo not given)	19.6	-10.7%	-2.5%	-12.5%	11.2%	48.1*
O=C(CCc1c[nH]c2ccccc12)Nc1ncccc1O	15.8*	-3.6%	-19.3%	0.4%	0.7%	15.8
SMILES	CHX counter	SARS PLP yeast	AmpC inh no detg	AMA1 RON2 block	AmpC detergent	Shiga toxin inh
O=C(Cn1nnc(-c2ccc(F)cc2)n1)Nc1ccc2c(c1)OCCO2	-2.4	-0.8%	-8.5%[11.4 µM]	-5.8%	?	-9.0
CCOc1ccccc1NC(=O)COn1nnc2ccc(Cl)cc21	15.1	-9.8%	9.8%	21.7%	-14.5%	2.4
COc1ccccc1CN=c1c([N+](=O)[O-])nn(-c2ccc3c(c2)OCCO3)n1O	62.3*	-6.5%	-9.3%	?	-12.7%	31.5*
Cc1cccc(NC(=O)CN2C(=O)NC(Cc3ccccc3)C2=O)c1 (stereo not given)	-0.5	-7.6%	-11.7%	12.0%	-13.1%	-2.4
C/C(=C\C(=O)Nc1cc(C)on1)c1ccccc1	36.5*	-17.8%	-31.3%	-3.5%	-16.1%	56.6*
Cc1cc(CC(C)C)n(-c2nc3ccccc3c(=O)n2OCC(N)=O)n1	25.7*	-2.1%	5.7%	22.7%	-14.5%	104.2*
Cc1cc(NC(=O)NC(=O)c2ccc(F)cc2F)n[nH]1	19.4*	-0.3%	-0.6%	-5.3%	-6.0%	43.3*
CC(C)C1C(=O)N(Cc2cn(CCC3OCCO3)nn2)CCS(=O)(=O)N1Cc1ccc(-c2cccc(N(C)C)c2)cc1 (stereo not given)	·	·	·	17.8µM*	·	·
Oc1cccc(NC(=S)Nc2ccc(SC(F)F)cc2)c1	21.3*	-20.5%	-56.8%	74.9%	-4.2%	20.2
COC(=O)[C@H](CCSC)NC(=O)NC1CC1	8.4	0.4%	-9.8%	2.1%	2.6%	-13.8
O=C(Nc1ccccc1Sc1ccccc1)C1CCCO1 (stereo not given)	-1.1	-4.5%	0.6%	2.5%	?	-6.5
O=C(NCCCN1CCCC1=O)c1csc2ccccc12	11.9*	2.9%	-17.4%	-2.7%	-4.2%	16.7
COc1ccc(N=c2scc(-c3ccc(S(=O)(=O)N4CCOCC4)cc3)n2CCCO)cc1	2.2	1.7%	301.3%	·	?	-2.7
CC(C)Oc1ccc(C(=O)Nc2ccc(N3CCCC3)cc2)cc1	20.4*	-8.2%	1.1%	-13.7%	-10.8%	27.4*
Cc1ccc2c(c1)CCCN2C(=O)c1ccc2c(c1)OCO2	-3.0	-6.8%	?	0.5%	-3.4%	-0.5
O=C(CSc1nc(O)cc(=O)n1-c1ccccc1)c1ccc(Br)cc1	24.4*	-0.7%	-59.2%	-0.8%	2.4%	54.8
O=C(/C=C/c1ccccc1)c1c[nH]c2ccccc12	34.2*	-3.1%	-25.9%	0.0%	-11.1%	64.0*
CC1(C)NC(=O)N(CCCOc2ccc3c(c2)CCC3)C1=O	34.2*	-4.8%	3.3%	-13.7%	-12.1%	58.9*
COc1ccc(C2=NN(C(=O)CN3CCOCC3)C(c3nc4ccccc4[nH]3)C2)cc1 (stereo not given)	55.6*	-4.3%	1.2%	-14.2%	5.2%	105.3*
CCOc1ccc(C(C(=O)NC2CCCC2)N(C(=O)CNC(=O)c2ccco2)c2cccnc2)cc1 (stereo not given)	7.2	0.1%	8.6%	7.2%	?	28.5
O=C(C1COc2ccccc2O1)N1CCN(Cc2ccccc2)CC1 (stereo not given)	-3.4	5.5%	39.3%	6.2%	-17.8%	·
COc1ccccc1/C=C(/C(=O)NCCCn1ccnc1)c1ccccc1	-4.9	-0.6%	52.0%	14.9%	-2.9%	-7.6
COc1ccc(-c2nc(NC(=O)C3CC(=O)N(c4ccc5c(c4)OCCO5)C3)sc2C)cc1 (stereo not given)	28.2*	-1.6%	-27.2%	?	4.7%	40.6
